# In PubChem BioAssay (Tox21):
# Results filed as inconclusive are left out. A call without a number means that no potency is given here. Activity calls are given as the source filed them. Calls come from the whole dose curve.
# Test: qHTS assay for small molecule agonists of the p53 signaling pathway - cell viability (AID 651633);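 note: p53RE-bla HCT reporter cells with a stable beta-lactamase p53 reporter; nearly all actives have a fitted effect of over 30% in size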
# Details: p53RE-bla HCT-116 viability, ATP luminescence, 16 h; series mostly up to 83.3 µM
# In short: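 Viability counter-read: CellTiter-Glo luminescence (30 min, room temperature) in the same p53RE-bla plates. These plates had been exposed to compounds for 16 h at 37 C.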
row,Compound,Potency
1,NCCCN1CCN(CCCN)CC1,inactive
2,CCCOCCC,inactive
3,CCCCNC(=S)NCCCC,inactive
4,OCCN(CCO)CCN(CCO)CCO,inactive
5,CC(C)C1=CC2=CC[C@@H]3[C@](C)(CCC[C@@]3(C)C(=O)O)[C@H]2CC1,inactive
6,NC/C=C/C(=O)O,inactive
7,COc1ccccc1N1CCN(CCCNc2cc(=O)n(C)c(=O)n2C)CC1,inactive
8,CCN1CC(CCN2CCOCC2)C(c2ccccc2)(c2ccccc2)C1=O (stereo not given),inactive
9,C[C@@H]1CN(c2c(F)c(N)c3c(=O)c(C(=O)O)cn(C4CC4)c3c2F)C[C@H](C)N1,inactive
10,CCOC(=O)c1ccccc1O,inactive
11,CC(=O)N[C@@H](CC(C)C)C(=O)O,inactive
12,CC(C)CC(=O)OCc1ccccc1,inactive
13,CC/C=C\CCOC(=O)CCCCC,inactive
14,Cc1ccc(C=O)s1,inactive
15,FC(F)(F)C(Cl)(Cl)Cl,inactive
16,CN(C)Cc1ccccc1,inactive
17,CC(C)c1ccccc1,inactive
18,O=Cc1ccc(F)c(Br)c1,inactive

row,Compound,Potency
1,CCOC(=O)C(Br)c1ccccc1 (stereo not given),inactive
2,CCCC1CCC(=O)O1 (stereo not given),inactive
3,CN1CCN(c2c(F)cc3c(=O)c(C(=O)O)cn4c3c2SCC4)CC1,inactive
4,O=c1[nH]cnc2c1ncn2[C@@H]1O[C@H](CO)[C@@H](O)[C@H]1O,inactive
5,CCOC(=O)[C@H](CCc1ccccc1)N[C@@H](C)C(=O)N1Cc2cc(OC)c(OC)cc2C[C@H]1C(=O)O,inactive
6,CC(C)C(=O)OC/C=C/c1ccccc1,inactive
7,COc1nc(C)nc(NC(=O)NS(=O)(=O)c2ccccc2OCCCl)n1,inactive
8,FC(F)(F)c1ccccc1,inactive
9,Cc1c(C(=O)NCCO)[n+](=O)c2ccccc2n1[O-],inactive
10,CCCCc1ccc2nc(NC(=O)OC)[nH]c2c1,inactive
11,NC(=O)Cc1cccc(C(=O)c2ccccc2)c1N,inactive
12,Nc1cccc(S(=O)(=O)O)c1,inactive
13,COC(=O)c1ccc(OC)cc1,inactive
14,COc1cc(C)ccc1C(C)C,inactive
15,C=Cc1ccccc1,inactive
16,Cc1cc(S(=O)(=O)O)c(N)cc1Cl,inactive
17,O=C(O)c1cccc(Cl)c1Cl,inactive

# Test: qHTS assay for small molecules that induce genotoxicity in human embryonic kidney cells expressing luciferase-tagged ATAD5 - cell viability (AID 651634); note: nearly all actives have a fitted effect of over 25% in size; note: potency is the fitted concentration of half-maximal effect
# Details: HEK293T ATAD5-luc cells viability, CellTiter-Fluor, 15.5 h; series mostly up to 83.3 µM
# In short: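 Viability read: CellTiter-Fluor fluorescence, 30 min at 37C. Cells: HEK293T, luciferase-tagged ATAD5. Exposure: 15.5 hr, 37C, 5% CO2, compound or DMSO vehicle.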
row,Compound,Potency
1,NCCCN1CCN(CCCN)CC1,inactive
2,CCCOCCC,inactive
3,CCCCNC(=S)NCCCC,inactive
4,OCCN(CCO)CCN(CCO)CCO,inactive
5,CC(C)C1=CC2=CC[C@@H]3[C@](C)(CCC[C@@]3(C)C(=O)O)[C@H]2CC1,inactive
6,NC/C=C/C(=O)O,inactive
7,COc1ccccc1N1CCN(CCCNc2cc(=O)n(C)c(=O)n2C)CC1,inactive
8,CCN1CC(CCN2CCOCC2)C(c2ccccc2)(c2ccccc2)C1=O (stereo not given),inactive
9,C[C@@H]1CN(c2c(F)c(N)c3c(=O)c(C(=O)O)cn(C4CC4)c3c2F)C[C@H](C)N1,inactive
10,CCOC(=O)c1ccccc1O,inactive
11,CC(=O)N[C@@H](CC(C)C)C(=O)O,inactive
12,CC(C)CC(=O)OCc1ccccc1,inactive
13,CC/C=C\CCOC(=O)CCCCC,inactive
14,Cc1ccc(C=O)s1,inactive
15,FC(F)(F)C(Cl)(Cl)Cl,inactive
16,CN(C)Cc1ccccc1,inactive
17,CC(C)c1ccccc1,inactive
18,O=Cc1ccc(F)c(Br)c1,inactive

row,Compound,Potency
1,CCOC(=O)C(Br)c1ccccc1 (stereo not given),inactive
2,CCCC1CCC(=O)O1 (stereo not given),inactive
3,CN1CCN(c2c(F)cc3c(=O)c(C(=O)O)cn4c3c2SCC4)CC1,inactive
4,O=c1[nH]cnc2c1ncn2[C@@H]1O[C@H](CO)[C@@H](O)[C@H]1O,inactive
5,CCOC(=O)[C@H](CCc1ccccc1)N[C@@H](C)C(=O)N1Cc2cc(OC)c(OC)cc2C[C@H]1C(=O)O,inactive
6,CC(C)C(=O)OC/C=C/c1ccccc1,inactive
7,COc1nc(C)nc(NC(=O)NS(=O)(=O)c2ccccc2OCCCl)n1,inactive
8,FC(F)(F)c1ccccc1,inactive
9,Cc1c(C(=O)NCCO)[n+](=O)c2ccccc2n1[O-],inactive
10,CCCCc1ccc2nc(NC(=O)OC)[nH]c2c1,90.2 nM (active)
11,NC(=O)Cc1cccc(C(=O)c2ccccc2)c1N,inactive
12,Nc1cccc(S(=O)(=O)O)c1,inactive
13,COC(=O)c1ccc(OC)cc1,inactive
14,COc1cc(C)ccc1C(C)C,inactive
15,C=Cc1ccccc1,inactive
16,Cc1cc(S(=O)(=O)O)c(N)cc1Cl,inactive
17,O=C(O)c1cccc(Cl)c1Cl,inactive
